Screening results as filed in PubChem BioAssay.
BCR signal inh – inhibitors of chronic active B-cell receptor signaling | hit rate 0.05% among 340,000 | ABC-DLBCL IkBa-CBG/CBR reporter, luminescence ratio, 4 h | AID 493014 | Potency, µM (highest dose often 46.1 µM), for inactives: top-dose activity change, negative = inhibition, hits mostly inhibitors; active = well fitted inhibition curve with a large enough effect in the signal ratio, with a control signal flat, not every such curve was filed as active; inconclusive = small, poorly fitted or top-dose-only effect, or effect the other way, or a change in a side signal; the % refers to the signal ratio;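 also: potency is read from the fitted curve at half-maximal effect; plate controls were basal doxycycline-induced cells for no effect and cells given 10 µM MG132 for full effect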
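Cell line TMD8 (human ABC DLBCL), stably expressing tet-inducible CBG68-IkBa fusion and CBR; IMDM/0.5% FBS; cpd up to 46 uM; dox induction, 4 h, 37C/5% CO2; dual luminescence; green/red ratio; MG132 control.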
MCF10A rereplic – inducers of DNA re-replication in MCF 10A breast cells | MCF 10A DNA re-replication, Hoechst nuclear intensity, 48 h | Potency, µM (doses to about 46.1 µM), for inactives: at the highest dose activity, positive = re-replication, usual class: activators | hit rate 2.9% among 350,000 | AID 624296; also: potency is read from the fitted curve at half-maximal effect; % of control where 0% means no effect; nearly all actives have a fitted effect of over 50% in size
TDP1 cell noCPT – qHTS for Inhibitors of human tyrosyl-DNA phosphodiesterase 1 (TDP1): qHTS in cells in absence of CPT | hit rate 15% among 420,000 | Potency, µM (highest dose often 46.2 µM), for the others: top-dose activity change, negative = growth inhibition, usual class: inhibitors | DT40 Tdp1-/- hTDP1 cells, no CPT, ATP luminescence, 48 h; also: potency is read from the fitted curve at half-maximal effect; % is scaled to controls: 0 for no effect and ±100 for the full control effect; nearly all actives have a fitted effect of over 55% in size
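Cells were dispensed at 400 per well, compounds added by pin tool, plates incubated ≥48 hr at 37 °C, then CellTiter-Glo added for 30 min at room temperature before luminescence reading. Line: DT40 Tdp1-/- complemented with hTDP1; camptothecin omitted.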
SW480 rereplic – DNA re-replication induction in SW480 cells | SW480 DNA re-replication, Hoechst DNA content imaging, 48 h | Potency, µM (series often up to 46.1 µM), without a hit: at the highest dose re-replication activation, actives largely listed as activators | hit rate 1.8% among 340,000; also: potency is read from the fitted curve at half-maximal effect; % of control where 0% means no effect; nearly all actives have a fitted effect of over 55% in size
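Hoechst fluorescence of nuclei (405 nm excitation, 500-530 nm emission) measured by plate-scanning imager after 48 hr compound exposure at 37 C; re-replication scored as increased number of nuclei with elevated intensity.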
IL1B secr inh – inhibitors of inflammasome signaling (IL-1 beta secretion); activity change, % at 57.5 µM; hit rate 4.7% among 360,000; THP-1 LPS/ATP IL-1B secretion, AlphaLISA, 16 h; stronger effect = lower value; in the data active = activity change below about -50%; inconclusive = mostly about -30% to -49%; also: % is scaled to controls: 0 for no effect and ±100 for the full control effect
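Secreted IL-1B measured by AlphaLISA bead assay after 16 h compound exposure of THP-1 cells; compounds (final up to 57.5 uM) added 1 h before LPS (250 ng/mL) and ATP (1.25 mM) stimulation; lower signal means less secretion.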
TDP1 cell CPT – DT40-hTDP1 cell growth loss with CPT; chicken DT40 Tdp1-/-;hTDP1 cells + 20 nM CPT, ATP luminescence, 48 h; Potency, µM (doses to about 46.2 µM), for the others: top-dose activity change, negative = growth inhibition, hits mostly inhibitors; hit rate 12% among 420,000; also: potency is read from the fitted curve at half-maximal effect; % is scaled to controls: 0 for no effect and ±100 for the full control effect; nearly all actives have a fitted effect of over 55% in size
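Chicken DT40 Tdp1-/- cells stably complemented with human TDP1 were seeded at 400 cells/well in medium containing 20 nM camptothecin, exposed to pin-transferred compounds, and grown at 37 °C for at least 48 hr. Viability was read as ATP luminescence.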
* = called active by the depositor; ? = inconclusive; . = not tested or not shown. Compounds with a hit are over-represented: about 19% of the library has one in this group of screens. Unless noted, calls follow the shape of the dose curve; as a rule, active = well fitted curve in the direction sought with a large enough effect; inconclusive = small, poorly fitted or top-dose-only effect, or another doubt; inactive = no such curve, though single readings can be large; an effect the other way counts as inactive or inconclusive.

SMILES	BCR signal inh	MCF10A rereplic	TDP1 cell noCPT	SW480 rereplic	IL1B secr inh	TDP1 cell CPT
O=S(=O)(c1cccc(Cl)c1)c1nnn2c1nc(NCc1ccc3c(c1)OCO3)c1sccc12	.	.	23.1µM*	.	.	?
COc1ccc(S(=O)(=O)N2CCOCC2)cc1NC(=O)c1ccc(=O)[nH]c1	0.3%	-3.3%	1.4%	-4.4%	11.2	-17.8%
COCCn1c(C)cc(C(=O)CSc2ncn[nH]2)c1C	2.1%	2.7%	-2.0%	-1.1%	18.0	2.4%
CCC(NC(=O)CCc1c(C)c2cc3c(-c4ccccc4)coc3cc2oc1=O)C(=O)O (configuration not stated)	3.7%	?	16.6%	-0.8%	14.1	-9.9%
CCOC(=O)/C(=N/Nc1ccc(C)cc1)S(=O)(=O)c1ccc(Cl)cc1	?	?	?	18.5%	?	16.4µM*
COc1ccc2c(C)cc(SCC(=O)NC3CCCC3)nc2c1	-1.2%	8.1%	?	-2.8%	6.3	-24.3%
Cc1cccc(Nc2cc(C)nc3nc(-c4ccccc4)nn23)c1	.	.	-10.2%	.	.	-23.7%
CCN(CC)CCOC(=O)c1cccnc1	.	11.2%	-7.9%	1.5%	.	1.6%
CCc1ccc(-c2csc(NC(=O)c3cccnc3)n2)cc1	4.1%	?	16.4µM*	-2.2%	19.9	?
CCCOC(=O)C[N+](C)(C)CCOC1CC2CCC1(C)C2(C)C (configuration not stated)	-6.9%	-22.5%	4.61µM*	-0.9%	-28.4	8.2µM*
CCOc1ccc(S(=O)(=O)Nc2nc3ccccc3nc2Nc2ccc(OC)cc2)cc1	.	.	-29.4%	.	.	-8.0%
O=C(Cn1cc(C(=O)c2ccccc2)c(=O)c2cc3c(cc21)OCCO3)Nc1ccc(F)c(F)c1	.	.	?	.	.	18.4µM*
Nc1c(C(=O)NCc2ccc3c(c2)OCO3)c2nc3ccccc3nc2n1CCCN1CCOCC1	?	0.4%	?	?	-97.6*	23.1µM*
CCN(CC)c1ccc(NC(=O)c2ccccc2)cc1S(=O)(=O)Nc1ccccc1OC	1.6%	11.3%	16.4µM*	5.6%	-25.9	?
CCc1ccc(C(=O)c2cn(CC(=O)Nc3cccc(OC)c3)c3cc4c(cc3c2=O)OCO4)cc1	.	.	?	.	.	-11.8%
COc1ccccc1CNC(=O)c1cc2c(=O)oc3ccc(C)cc3c2s1	.	.	?	.	.	3.1%
CC(C)(C)C(=O)/C=C/Nc1ccccc1O	?	0.6%	13µM*	16.1%	0.0	11.6µM*
COc1cc2cc[n+](Cc3ccc([N+](=O)[O-])cc3)cc2cc1OC	0.3%	11.7%	?	-1.6%	-13.5	18.4µM*
CCN(CC)CCNc1ncnc2c1[nH]c1ccc(OC)cc12	0.3%	.	.	.	.	.
CC(=O)c1c(COC(=O)c2ccccc2Cl)nc2ccccc2[n+]1[O-]	?	-7.8%	-19.2%	26.9%	44.3	-1.8%
Cc1ccc(NC(=S)N2CCN(c3ncccn3)CC2)c(C)c1	8.1%	-2.5%	1.1%	-13.2%	7.8	12.2%
O=C(Cn1cnc([N+](=O)[O-])c1)Nc1ccc(Cl)cc1Cl	.	.	0.2%	.	?	2.6%
COc1ccc(N2CCN(C(=O)C3CCCN(S(=O)(=O)c4ccc5c(c4)oc(=O)n5C)C3)CC2)cc1 (configuration not stated)	3.5%	0.7%	10.3µM*	-16.3%	32.2	11.6µM*
O=C(NCc1ccccc1)C1CCCN(C(=O)c2ccc(F)cc2)C1 (configuration not stated)	4.9%	-5.3%	-1.0%	-2.6%	-1.0	-0.7%
CCNc1ncc2nc(-c3cc(F)cc(F)c3)c(=O)n(CCC#N)c2n1	.	.	2.0%	.	.	-9.3%
SMILES	BCR signal inh	MCF10A rereplic	TDP1 cell noCPT	SW480 rereplic	IL1B secr inh	TDP1 cell CPT
COc1ccccc1CNC(=O)c1cc(S(=O)(=O)N2CCCC2)cn1C	-19.6%	-5.6%	-16.2%	-11.9%	2.6	-19.9%
O=C(CSc1ncc(-c2ccc(F)cc2)n1Cc1ccco1)Nc1nccs1	-2.4%	0.0%	20.6µM*	-0.2%	9.1	?
Cc1ccc(Cl)cc1N1CCN(CCCNc2ncnc3onc(-c4ccc(F)cc4)c23)CC1	.	.	18.4µM*	.	.	14.6µM*
CCCOC(=O)C1=C(C)NC(=O)NC1c1cccc2ccccc12 (configuration not stated)	-0.1%	6.2%	?	10.2%	0.5	?
O=C(NCC(c1cccnc1)N1CCN(c2ccccc2F)CC1)c1ccc(F)cc1 (configuration not stated)	.	.	20.6µM*	.	.	14.6µM*
Cc1ccc(C(=O)/C=C/c2ccc(Br)cc2)o1	-2.2%	7.31µM*	23.1µM*	18.4µM*	-57.3*	?
O=C(NCC(=O)N1CCN(C(c2ccccc2)c2ccccc2)CC1)c1ccccc1Br	.	.	20.6µM*	.	4.6	?
CCNc1ccccc(C(=O)/C=C/c2ccc3c(c2)OCO3)c1=O	?	?	16.4µM*	-13.8%	-9.0	8.2µM*
CC(C)(O)c1ccc2c(c1)CCC1C(C)(C(=O)O)CCCC21C (configuration not stated)	0.1%	2.7%	-13.1%	-10.7%	12.3	-8.7%
Oc1c(Br)cc(Br)cc1-c1nc2ccccc2s1	.	.	-8.6%	.	.	-10.6%
O=C(Nc1ccc(F)cc1)Nc1ccc2snnc2c1	.	.	6.51µM*	.	.	3.66µM*
Cc1ccc(C)c(-c2nnc(NC(=O)c3ccc4c(c3)OCCO4)o2)c1	.	.	8.2µM*	.	.	18.4µM*
CCC1CCCCN1CC(=O)N1CCCc2c1c(=O)oc1ccc(OCc3ccccc3)cc21 (configuration not stated)	.	.	10.3µM*	.	.	14.6µM*
COc1ccc(CCNc2nc(-c3ccncc3)cs2)cc1OC	-10.6%	0.4%	?	-5.3%	-20.9	20.6µM*
Cc1c(CCOC(=O)C23CC4CC(CC(C)(C4)C2)C3)sc[n+]1Cc1ccccc1	-17.6%	?	2.91µM*	?	-26.1	4.11µM*
